Results from PubChem BioAssay AID720690 (Broad Institute, 2013).
Entries with a potency or affinity are not part of this list. Calls of active or inactive are those of the source.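 The calls were made as follows: active = every repeat run showing a signal drop whose fitted half-maximal concentration is at most twice the top tested concentration; inconclusive = repeat runs disagree, or flat partial drop, or poor fit; inactive = the rest.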

experiment: general mammalian cell viability loss – activator set, cherry-pick, cytotoxicity control for miR-122 modulator project, dose response (AID 720690); settings: HEK293T viability, CellTiter-Glo luminescence, 48 h; series mostly up to 26 µM

SMILES	outcome
Nc1nc(Cl)nc2c1ncn2[C@H]1C[C@H](O)[C@@H](CO)O1	inactive
CC1CCN(CCc2nc3cc(NC(=O)Nc4ccccc4)ccc3n2C)CC1	inactive
OC[C@H]1[C@@H](c2ccccc2)[C@H](CNCC2CCC2)N1CC1CC1	inactive
CC(C)NC(=O)Nc1ccc2c(c1)C(=O)N(C)[C@@H]1CC[C@H](CC(=O)NCC(F)(F)F)O[C@H]1CO2	inactive
CCCNC(=O)C[C@@H]1CC[C@@H]2[C@H](COc3ccc(NC(=O)c4cc(F)cc(F)c4)cc3C(=O)N2C)O1	inactive
C[C@@H]1CN([C@@H](C)CO)C(=O)c2cc(NS(=O)(=O)c3ccc(F)cc3)ccc2O[C@@H]1CN(C)Cc1ccc(-c2ccccc2)cc1	inactive
O=C(C1CC1)N1C[C@H]2[C@@H](c3ccccc31)[C@H](CO)N2C(=O)c1ccccc1F	inactive
COCC(=O)Nc1ccc2c(c1)C(=O)N(C)[C@@H]1CC[C@@H](CC(=O)OC)O[C@@H]1CO2	inactive
CCOc1ccc(C(CCc2ccccc2)NC(=O)c2ccccc2F)cc1OCC (stereo unspecified)	inactive
CN1C(=O)c2cc(NC(=O)c3cccs3)ccc2OC[C@@H]2O[C@@H](CC(=O)O)CC[C@H]21	inactive
C/C=C/c1ccc([C@H]2[C@@H](CNC(=O)CC)N(Cc3ccccn3)[C@H]2CO)cc1	inactive
CN1C(=O)c2cc(NC(=O)c3cccs3)ccc2OC[C@H]2O[C@H](CC(=O)NCCN3CCCCC3)CC[C@@H]21	inactive
CCCNC(=O)Nc1ccc2c(c1)C(=O)N(C)[C@H]1CC[C@@H](CC(=O)NCC3CCCCC3)O[C@@H]1CO2	inactive
CN1C(=O)c2cc(NC(=O)Nc3cccc(Cl)c3)ccc2OC[C@H]2O[C@H](CC(=O)NCCc3ccncc3)CC[C@H]21	inactive
CCCNC(=O)Nc1ccc2c(c1)OC[C@@H](C)N(CCC)C[C@H](C)[C@H](OC)CN(C)C2=O	inactive
CC(C)C(=O)Nc1ccc2c(c1)C(=O)N(C)[C@H]1CC[C@@H](CC(=O)NCc3ccccc3F)O[C@H]1CO2	inactive
OCc1ccc(-c2nn(Cc3ccccc3)c3ccccc23)o1	inactive
CCCC(=O)Nc1ccc2c(c1)C(=O)N(C)[C@@H]1CC[C@H](CC(=O)NCCN3CCCCC3)O[C@H]1CO2	inactive
CC(C)C(=O)Nc1ccc2c(c1)C(=O)N(C)[C@H]1CC[C@H](CC(=O)Nc3cccc(F)c3)O[C@@H]1CO2	inactive
CCNC(=O)Nc1ccc2c(c1)C(=O)N(C)[C@H]1CC[C@H](CC(=O)NCCN3CCCC3)O[C@@H]1CO2	inactive
COc1ccc(OC)c(Nc2cc(C)nc3ccc(C)cc23)c1	inactive
COCC(=O)NC[C@@H]1[C@H](c2ccc(C3=CCCC3)cc2)[C@H](CO)N1C(=O)C1CC1	inactive
CNC(=O)C[C@@H]1CC[C@@H]2[C@@H](COc3ccc(NC(=O)c4ccccc4F)cc3C(=O)N2C)O1	inactive
COCC(=O)N(C)C[C@H]1Oc2cc(C#Cc3cccnc3)ccc2S(=O)(=O)N([C@@H](C)CO)C[C@@H]1C	inactive
CCOc1cc(-c2nccc3cc(OC)c(OC)cc23)cc(OCC)c1OCC	inactive
CN1C(=O)c2cc(NC(=O)c3cccc(F)c3)ccc2OC[C@H]2O[C@@H](CC(=O)O)CC[C@@H]21	inactive
